# Source: PubChem (National Center for Advancing Translational Sciences (NCATS))
# The list is not random: actives were taken first. Their share in the collection is about 6.2%.
# FMDV antiviral: blocks foot and mouth disease virus; FMDV antiviral cell-based qHTS; Potency, µM (titrated, usually from 57.9 µM), usual class: inhibitors; 410,000 tested, 1.2% active; AID 1159524; calls by dose curve; tested in HEK293T cells; further: read-out not given here; nearly all actives have a fitted effect of over 45% in size
# HCMV antiviral: inhibitors of human cytomegalovirus; HFF cells, HCMV-luciferase reporter, 72 h; active compounds read low; activity change, negative = inhibition, % at 57.5 µM; 410,000 tested, 4.5% active; AID 1259415; in the data active means activity change below about -60%; inconclusive means no clear call, values can overlap the other calls; inactive means above about -39%
#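 Inhibition of viral replication was scored as loss of reporter luminescence in HFFs infected with HCMV-luciferase (MOI 1 PFU/cell) for 72 h; compounds tested at 2 doses, normalized to buffer and Salinomycin controls.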
# LASV entry inh: inhibitors of Lassa virus binding or cell entry. Lassa virus pseudotype entry inhibition, cell reporter. Potency, µM (doses to about 37.9 µM), actives largely listed as inhibitors. 300,000 tested, 1.2% active; calls by dose curve; tested in HEK293 cells; further: nearly all actives have a fitted effect of over 50% in size
# MARV entry inh: blocks Marburg virus binding to or entry into cells. 300,000 tested, 1.8% active. Potency, µM (highest dose often 37.8 µM), usual class: inhibitors. Marburg virus pseudotyped entry inhibition, cell reporter; calls by dose curve; tested in HEK293 cells
# Hits are given with their value; i = inactive; ? = inconclusive; nt = no result shown.
SMILES,FMDV antiviral,HCMV antiviral,LASV entry inh,MARV entry inh
CCOc1ccc2c(c1)C(c1cccs1)=NNC(c1cccnc1)=N2,i,-71,i,i
O=C(CSc1ccc(F)cc1)N1CCC(c2nc3ccccc3s2)CC1,?,?,i,?
O=C1OCC(CO)(CO)N=C1NNc1ccccc1Cl,nt,-66,i,i
COC(=O)c1cn(C(=O)c2ccc(OC)cc2)c2ccccc12,i,-65.5,i,?
Cc1ccccc1CN(c1ccc(C(=O)Nc2cccnc2)cc1)S(C)(=O)=O,i,i,i,i
COc1ccccc1CN1C(=O)C(=O)c2cccc(C)c21,i,i,i,i
CCCn1c(N)c(C(=O)CSc2nc(C)nc3sc(C)c(C)c23)c(=O)[nH]c1=O,i,i,i,i
CCCCC(=O)Nc1cccc2c1C(=O)N(c1ccccc1)C2=O,i,i,i,i
Clc1cccc(N2CCN(c3nc4ccccc4c4nc(-c5ccccc5)nn34)CC2)c1,i,i,nt,i
Cn1nnnc1SCC(=O)Nc1nc2c(s1)CCCC2,nt,i,i,?
CC1=Nc2ccccc2N=C(NC(=O)CSc2nnnn2-c2ccccc2)C1c1ccccc1 (stereo not given),i,?,i,?
COc1ccc(CCNC(=O)C2CC2)cc1,i,i,i,i
COc1ccccc1N1CCN(CCCCCCOc2ccc(F)cc2)CC1,?,?,?,17.8µM
N/C(=N\OC(=O)CCCOc1ccc(Cl)cc1Cl)c1ccccn1,i,i,i,i
CSc1cccc(NC(=S)N2CCCN(Cc3ccc(F)cc3)C2)c1,i,i,?,6.3µM
Cn1cccc1/C=C1/C(=O)NC(=S)N(Cc2ccc(F)cc2)C1=O,28µM,?,i,i
O=c1[nH]sc2ccccc12,i,-73,i,?
COc1cc(CNCCCN2CCOCC2)cc(Br)c1OCc1ccc(Cl)cc1,40µM,-99,nt,nt
CC1(C(=O)NCc2ccccc2Br)CCN1Cc1c(F)cccc1F (stereo not given),i,-61,nt,nt
O=C(CCNS(=O)(=O)c1cccc(Cl)c1)OCC(=O)N1CCN(C(=O)c2ccco2)CC1,i,i,i,i
NC(=O)c1cccn1-c1ncc(C(F)(F)F)cc1Cl,i,i,i,i
Cc1ccc(-n2nnnc2-c2cnc(N3CCCC3)nc2C(F)(F)F)cc1,?,?,?,i
CN1CCN(C(=O)c2ccc(-c3cccs3)s2)CC1,i,i,i,?
Cc1ccccc1NCC(=O)N/N=C/C(Br)=C/c1ccccc1,nt,i,i,?
COc1ccc(C(=Cc2cc(OC)c(OC)cc2[N+](=O)[O-])C(=O)O)cc1,i,-99,i,i
SMILES,FMDV antiviral,HCMV antiviral,LASV entry inh,MARV entry inh
Fc1ccc(C(OCCN2CCN(CCCc3ccccc3)CC2)c2ccc(F)cc2)cc1,?,-99,3.7µM,7.1µM
CCCCc1ccc(NC(=O)c2ccc3c(c2)CCN3S(=O)(=O)CC)cc1,i,-63.8,?,i
C=CCn1c(N2CCN(c3ccc(OC)cc3)CC2)nc2c1c(=O)n(C)c(=O)n2C,28µM,i,?,?
Cc1ccc(-n2ncc(C(=O)Nc3ccc(Cl)cc3)c2C2CCNCC2)cc1C,i,-70,?,?
O=C(CCN1C(=O)/C(=C\c2ccccc2)SC1=S)NNC(=O)c1cccnc1,i,-62.4,?,?
COc1cc(CCCN2C(=S)NC[C@@H]2c2ccccc2)cc(OC)c1OC,i,-99.4,nt,nt
COc1cccc(/C=N/Nc2ncccc2[N+](=O)[O-])c1OC,7.1µM,i,?,1.6µM
CCn1c(N2CCN(S(=O)(=O)c3ccc(OC)cc3)CC2)nc2ccccc21,?,i,8.9µM,?
CCC(C)(C)NC(=O)c1ccccc1Oc1ccccc1,i,-75.6,i,?
COC(=O)C1CCN(Cc2ccc3c(c2)CN(C(=O)C2CCCN(c4ccccn4)C2)CCO3)CC1 (stereo not given),i,nt,nt,nt
COC(=O)c1ccc(NC(=O)CSc2nc3ncccc3[nH]2)cc1,i,i,i,?
C[C@@H]1CCCCO[C@H](CN(C)Cc2ccc(C(F)(F)F)cc2)[C@H](C)CN([C@@H](C)CO)C(=O)c2cc(NC(=O)Cc3ccccc3)ccc2O1,?,-81,nt,nt
COc1ccc(CNS(=O)(=O)c2c(C)[nH]c(C)c2C(=O)N2CCCC2)cc1,i,-62,nt,nt
C/C(=N\NC(N)=S)C1(C)CCCCC1,i,-61,i,i
COCc1cc(=O)[nH]c(Nc2nc(C)c3cc(OC)ccc3n2)n1,nt,nt,nt,i
CC(=O)c1c(C)[nH]c(C(=O)OCC(=O)Nc2ccc(C)cc2[N+](=O)[O-])c1C,5.01µM,?,i,?
O=C(NCc1nc2cccnc2n1Cc1ccc(F)cc1)c1ccccc1C(F)(F)F,i,-61,i,nt
COCCNc1nc2c(c(=O)n(C)c(=O)n2C)n1Cc1cccc(C)c1,i,i,i,?
Cc1ccc(O)c(NC(=O)C2=CC(c3cccs3)=NS(=O)(=O)N2C)c1,?,i,i,i
COc1cc(C(=O)Oc2ccccc2/C=N/NC(=O)c2ccc(C)c(Cl)c2)cc(OC)c1OC,i,-104,?,?
CCc1cc(=O)oc2cc(OC(C)C(=O)NCCCn3ccnc3)ccc12 (stereo not given),i,i,i,i
CCn1c(/C=C/N(C)c2ccccc2)[n+](CC)c2ccc(Cl)cc21,nt,-94,8.2µM,?
CC(C)(C)N(Cc1cc2ccccc2[nH]c1=O)C(=O)c1cccc([N+](=O)[O-])c1,i,?,i,i
COc1cc(CC(=O)OCC(=O)NC2CCCCC2C)cc(OC)c1OC (stereo not given),i,i,nt,nt
Cn1c(SCc2cc(=O)c3cc(Cl)ccc3[nH]2)nnc1-c1ccccc1,?,i,i,nt
SMILES,FMDV antiviral,HCMV antiviral,LASV entry inh,MARV entry inh
CCOC(=O)c1ccc(N2C(=O)c3n[nH]c(-c4ccco4)c3C2c2ccc(C)cc2)cc1 (stereo not given),32µM,-103,?,?
Clc1cccc(N2CCN(c3c4c(nc5nncn35)CCC4)CC2)c1,22.4µM,-64.8,i,?
CC(C)Nc1ccc(Nc2ccnc3cc4ccccc4cc23)cc1,i,-100.1,6.31µM,5.17µM
COc1ccc(CN2CCN(c3ccccn3)CC2)c(OC)c1C,i,i,nt,nt
COc1ccccc1C(C[N+](=O)[O-])c1c(N)n(C)c(=O)n(C)c1=O (stereo not given),32µM,-97,nt,nt
CC1(C(=O)NCCc2c[nH]c3ccccc23)CCN1Cc1ccccc1OC(F)F (stereo not given),i,-96,nt,nt
CN(C)S(=O)(=O)c1cccc(-c2nn(-c3ccccc3)cc2/C=C2\SC(=S)NC2=O)c1,?,-82.0,?,22.4µM
COc1cc(C(=O)N/N=C/c2cccc(Oc3ccccc3)c2)ccc1O,i,-78,i,i
CCCOc1ccc([C@@H]2C3CN(C(=O)OCC)CC=C3C(C#N)=C(N)C2(C#N)C#N)cc1OC (stereo not given in full),i,i,10µM,i
Cn1cc(CN(C(=O)Nc2ccc(Cl)c(Cl)c2)C2CCCCC2)c2ccccc21,i,i,i,i
CC(Oc1ccc(Br)cc1)C(=O)NCC1(N2CCCCC2)CCCCC1 (stereo not given),i,i,nt,nt
CN1CCN(C(c2ccc(C(F)(F)F)cc2)c2ccc3cccnc3c2O)CC1 (stereo not given),i,-97,7.9µM,?
COC(=O)c1ccc(N2CCC(c3cc(-c4ccc(OC)cc4)n[nH]3)CC2)c([N+](=O)[O-])c1,?,i,?,?
CC(C)OCC(O)CN1CCN(CCN2C(=O)c3cccc4cccc(c34)C2=O)CC1 (stereo not given),i,i,nt,nt
CC(C)C[C@H]1CNC(=S)N1C[C@H]1CCCN1C[C@H](CC(C)C)N1C[C@H](Cc2ccc(O)cc2)N(CC2CCCCCC2)C1=S,i,-101.4,nt,nt
